Reference: PubChem BioAssay (NCI)
The panel holds about 83,000 compounds, 20% with a hit somewhere; the sample as a whole holds those more often.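 Assay: single dose, 48 h. Readout: percent growth (0 = no net growth; negative = cell death). Active: <10.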 Calls of active or inactive are those of the source.

These compounds were tested on T-47D breast (assay: NCI-60 one-dose screen, 48 h (100 = growth as untreated, 0 = no growth, -100 = all killed)). Settings: 10 µM unless noted.
Method: Growth inhibition of the T-47D human tumor cell line is measured as a screen for anti-cancer activity. Cells are grown in 96 well plates and exposed to the test compound for 48 hours. Compounds are tested at a single concentration, which is 10^-5 M for most compounds. The reported endpoint is percent growth (GI% or GIPRCNT), where numbers from 0 - 100% represent growth inhibition, and numbers from -100% - 0 represent cell death. For example, a value of 40 represents 60% growth inhibition. A value of 0 means no net growth occurred over the course of the experiment. A value of -40 indicates 40% of cells at the beginning of the experiment died by the end of the experiment. A value of -100 means all cells are dead at the end of the experiment.
NCI-60 Human Tumor Cell Lines Screen was performed using the standard one-dose NCI protocol, which is described in more detail at https://dtp.cancer.gov/discovery_development/nci-60/default.htm.
Compounds with GIPRCNT values below 10 were considered active. Activity score was based on GIPRCNT using the following formula: […]
Score is 0 for GIPRCNT values of 100 or above, 50 for GIPRCNT values of 0, and 100 for GIPRCNT values of -100.

SMILES	growth
COc1ccccc1CNCCCN1C(=O)c2ccc3c4c(ccc(c24)C1=O)C(=O)N(CCCCNCCCN)C3=O	-45.4% (active)
O=C1/C(=C/c2cc(F)cc(F)c2)Cc2cc(F)cc(F)c21	107% (inactive)
C=C1C(=O)O[C@H]2[C@H]1CC/C(COC(=O)NCc1ccc(Cn3c(=O)sn(CCCl)c3=O)cc1)=C\CC[C@@]1(C)O[C@@H]21	3.07% (active)
CN(C)N1C(=O)c2c(Cl)c(Cl)c(Cl)c(Cl)c2C1=O	93% (inactive)
CC(=O)Nc1ccc(/C=N/N2CCCCCC2)cc1	100% (inactive)
Cc1c(C(=O)Nc2ccccc2F)sc2c(=O)[nH]cnc12	90% (inactive)
CC(C)(C)[Si](C)(C)OC1[C@@H](O[Si](C)(C)C(C)(C)C)[C@@H](CNC(=O)NC(=O)NC(=O)CI)O[C@H]1n1cnc2c(NC(=O)Nc3ccccc3)ncnc21 (stereo not given in full)	87.5% (inactive)
c1ccc(-c2nnn(-c3ccccc3)n2)cc1	108% (inactive)
COc1ccc(-c2nn(C(=O)NCCN(C)C)cc2-c2ccncc2)cc1Cl	37.1% (inactive)
CN(C)CCNC(=O)n1cc(-c2ccncc2)c(-c2cc(O)cc(Cl)c2)n1	106% (inactive)
COc1ccccc1CNCCCN1C(=O)c2ccc3c4c(ccc(c24)C1=O)C(=O)N(CCCNCCCN)C3=O	-21.6% (active)
O=C1/C=C/[C@@H](O)[C@@H]2C[C@@H](O)C[C@H]2/C=C/CCC[C@H]([C@@H](O)CO)O1	81.8% (inactive)
COc1ccc2nc(C)cc(Sc3nc4ccccc4s3)c2c1	32.5% (inactive)
OCCN(CCO)c1ccc2ccccc2c1	96.6% (inactive)
O=C1N(Cc2ccccc2Cl)c2ccccc2C12NN=C(c1ccccc1)S2 (stereo not given)	72.3% (inactive)
COc1ccc2nc(-c3ccc(-c4noc(-c5ccc(Cl)cc5)n4)cc3)[nH]c2c1	67.3% (inactive)
COc1cc(/C=N/NC(=O)Cn2c(-c3ccc(C)o3)nc3ccccc32)ccc1OCc1ccccc1	69.2% (inactive)
Cn1c(=O)c2c(nc(N/N=C/c3ccccc3Cl)n2C)n(C)c1=O	105% (inactive)
COc1cc(NC(=O)CSc2nc3ccc(Cl)cc3c(=O)n2Cc2ccccc2)cc(OC)c1OC	55.7% (inactive)
CS(=O)(=O)c1ccc(C(=O)N/N=C/c2ccccc2Cl)cc1	87.5% (inactive)

SMILES	growth
CC(C)(C)OC(=O)N1CCCN(CCNc2nccc(-c3c(-c4cccc(O)c4)nc4sccn34)n2)S1(=O)=O	86.6% (inactive)
CC(C)N(C(=S)SSC(=S)N(C(C)C)C(C)C)C(C)C	86.8% (inactive)
COc1ccccc1-[n+]1cc(-c2ccc(-c3ccccc3)cc2)n2c1CCCCC2	-5.11% (active)
O=C(Nc1cccc(Cl)c1)Nc1ccccc1Cl	81.5% (inactive)
N=C(N)c1ccc(-c2ccc(-c3ccco3)o2)cc1F	-27.8% (active)
CCN(CC)CCNC(=O)n1cc(-c2ccncc2)c(-c2cc(Cl)cc(OC)c2)n1	87.3% (inactive)
COc1ccc(/C=N/NC(N)=S)c(OC)n1	80% (inactive)
COc1ccc2[nH]cc(C3(c4c[nH]c5ccc(OC)cc45)C(=O)Nc4ccc(Cl)cc43)c2c1	76.4% (inactive)
N/C(=C\C(=O)n1nc(-c2ccccc2)cc1N)c1ccccc1	47% (inactive)
Nc1nc(NC2CC2)cc(-c2cccc(Cl)c2Cl)n1	32.2% (inactive)
C=CCOC(=O)C1=C(C)NC2=C(C(=O)CC(C)(C)C2)C1c1ccc(OC)cc1 (stereo not given)	99% (inactive)
CCOC(=O)Nc1ccc2nc(Sc3ccc(Cl)cc3)sc2c1	36.4% (inactive)
CN(C)c1ccc(C2(Cl)c3ccccc3N(C)c3ccccc32)cc1	33.5% (inactive)
Cc1ccc2c(C)c3c(ccc4ccccc43)c[n+]2c1	-8.02% (active)
O=C(O)CSc1ccc(NCc2oc(CO)cc(=O)c2O)cc1	108% (inactive)
C[C@H](NC(=O)c1snnc1C1CC1)c1c(F)cccc1Cl	258% (inactive)
CC(C)C/C=C/C=C/C(=O)N[C@@H](CC(N)=O)C(=O)N[C@@H]1C(=O)N[C@H](c2ccc(O)cc2)C(=O)N[C@H](CCCN)C(=O)N[C@H]([C@@H](C)O)C(=O)N[C@H](c2ccc(O)cc2)C(=O)N[C@H](c2ccc(O)cc2)C(=O)N[C@H]([C@H](C)O)C(=O)N[C@H](Cc2ccccc2)C(=O)N[C@H](CCCN)C(=O)N[C@H](c2ccc(O[C@H]3O[C@@H](CO)[C@@H](O)[C@@H](O)[C@H]3O[C@@H]3O[C@H](CO)[C@H](O)[C@H](O)[C@@H]3O)cc2)C(=O)N[C@H]([C@H](C)O)C(=O)N[C@H](c2ccc(O)cc2)C(=O)NCC(=O)N[C@H](CC(C)C)C(=O)N[C@H](C)C(=O)N[C@H](c2ccc(O)c(Cl)c2)C(=O)O[C@@H]1C(N)=O	94.9% (inactive)
Clc1nnc2c3ccccc3ccn12	108% (inactive)
NC(=S)N1N=C(c2ccc(Cl)cc2)CC1c1cc2ccccc2[nH]c1=O (stereo not given)	89.2% (inactive)
O=C(CCCCCCN1CC(=O)N2[C@@H](c3ccc(Cl)c(Cl)c3)c3[nH]c4ccccc4c3C[C@H]2C1=O)NO	27.9% (inactive)
